This is a sample that favours compounds with a hit; in the whole collection about 11% have one here.
HP1b binding inh: HP1-beta chromodomain-methylated histone interaction inhibition. AID 540317. AlphaScreen HP1-beta / biotin-H3K9me3 peptide binding. P83916. 390,000 tested, 0.56% active. Potency, µM (highest dose often 114 µM), most hits filed as inhibitors; also: nearly all actives have a fitted effect of over 70% in size
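HP1-beta protein (50 nM final) preincubated 30 min at room temperature with biotinylated H3(1-18)K9me3 peptide (50 nM) in PBS pH 7.4, 0.01% Tween-20, then compound added for 30 min. AlphaScreen streptavidin donor/nickel chelate acceptor beads (10 ug/mL final), 30 min dark, luminescence read.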
JMJD2A Tudor inh: blocks the human JMJD2A Tudor domain; AlphaScreen JMJD2A-Tudor / H3K4me3 peptide binding; 390,000 tested, 4.4% active; O75164; Potency, µM (top dose mostly 114 µM), hits mostly inhibitors; also: nearly all actives have a fitted effect of over 50% in size
PI5P4Ka inh: blocks human PI5P4K alpha kinase activity. AID 652105. PI5P4Kalpha enzyme, ADP-Glo luminescence, 60 min; active compounds read low. 330,000 tested, 1.2% active. max response, %; active = max response of -50% or lower; inconclusive = between -30% and -50%; inactive = -30% or higher; also: value at the top dose of about 77 µM
Target sequence (P48426 whole entry, looked up): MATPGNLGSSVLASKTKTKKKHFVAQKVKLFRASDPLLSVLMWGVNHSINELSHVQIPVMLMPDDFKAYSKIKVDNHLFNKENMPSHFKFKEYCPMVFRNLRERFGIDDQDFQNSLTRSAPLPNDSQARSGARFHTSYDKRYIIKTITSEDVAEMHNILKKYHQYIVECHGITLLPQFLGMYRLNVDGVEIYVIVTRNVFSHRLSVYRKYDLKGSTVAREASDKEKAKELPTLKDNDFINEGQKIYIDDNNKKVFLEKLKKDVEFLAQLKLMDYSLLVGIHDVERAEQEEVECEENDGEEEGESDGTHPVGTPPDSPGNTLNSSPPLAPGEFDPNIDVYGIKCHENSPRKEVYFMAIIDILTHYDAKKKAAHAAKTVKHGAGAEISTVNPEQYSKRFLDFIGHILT
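Human PI5P4Kalpha with substrate in 0.038 M HEPES pH 7.4, 0.28 mM EGTA, 0.1% CHAPS, 5% DMSO; reaction started with 5 microM ATP (final), 60 min at room temperature. ADP formed read by ADP-Glo luminescence.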
L3MBTL1 block: L3MBTL1 (human) inhibition | 230,000 tested, 0.66% active | Q9Y468 | AID 485360 | AlphaScreen L3MBTL1–H3K9me1 peptide binding | Potency, µM (doses to about 57.1 µM), hits mostly inhibitors; also: nearly all actives have a fitted effect of over 60% in size
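Displacement of a biotinylated histone H3(1-15) peptide monomethylated at Lys9 (75 nM) from L3MBTL1 (50 nM) was measured by AlphaScreen after a 30 min room-temperature compound incubation; cefsulodin titration served as intraplate control.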
G9a block: inhibitors of human histone lysine methyltransferase G9a; G9a H3K9 monomethylation, AlphaScreen, 2 h; 350,000 tested, 8.8% active; Potency, µM (series often up to 102 µM), usual class: inhibitors; also: nearly all actives have a fitted effect of over 75% in size
Target sequence (Q96KQ7 913-1193 limits assumed): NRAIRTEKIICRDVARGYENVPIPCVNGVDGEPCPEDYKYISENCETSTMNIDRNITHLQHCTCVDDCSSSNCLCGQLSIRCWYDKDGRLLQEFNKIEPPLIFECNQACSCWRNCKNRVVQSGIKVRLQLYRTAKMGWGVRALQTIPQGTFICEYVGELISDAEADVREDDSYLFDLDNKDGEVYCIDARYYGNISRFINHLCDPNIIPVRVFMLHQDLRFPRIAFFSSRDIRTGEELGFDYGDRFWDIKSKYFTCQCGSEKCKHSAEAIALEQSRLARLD
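Quantitative HTS format: methyltransferase activity on a biotin-tagged H3K9 peptide is measured by AlphaScreen, using a rabbit anti-monomethyl-H3K9 antibody with streptavidin donor and anti-IgG acceptor beads. Final levels are 20 nM enzyme, 500 nM peptide, 20 uM SAM; 2 h RT.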
BAZ2B block: inhibitors of human BAZ2B bromodomain; AlphaScreen BAZ2B-H3K14Ac peptide displacement; 360,000 tested, 4.4% active; Potency, µM (highest dose often 114 µM), usual class: inhibitors; Q9UIF8; also: nearly all actives have a fitted effect of over 60% in size
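Inhibition is scored as reduced AlphaScreen emission. The BAZ2B/b-H3(5-23)K14Ac complex (50 nM each) in PBS pH 7.4, 0.01% Tween-20 meets compound (up to 110 uM) for 30 min at RT before bead addition.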
Hits are given with their value; . = inactive; ? = inconclusive; / = no result shown; [ ] = another dose, or the depositor's remark. Unless noted, calls follow the shape of the dose curve; as a rule, active = well fitted inhibition curve with a large enough effect; inconclusive = small, poorly fitted or top-dose-only effect; inactive = no such curve, though single readings can be large or run the other way.

SMILES | HP1b binding inh | JMJD2A Tudor inh | PI5P4Ka inh | L3MBTL1 block | G9a block | BAZ2B block
Cc1cc2n(n1)CCCN2C(=O)Nc1ccc(Cl)cc1 | . | . | / | / | . | .
Cc1c(C#N)c2ccccc2n1CC(=O)N1CCCC1 | ? | 79.4µM | . | . | .[12.7 µM] | .
CCC(C)NC(=O)c1ccc2nc(CCc3ccccc3)oc2c1 (stereo not drawn) | . | . | / | / | . | .
CCn1c(SCC(=O)NC(C)(C)C)nnc1-c1ccoc1C | . | . | / | . | . | .
COc1ccccc1-c1noc(CCC(=O)Nc2cccc(C)c2)n1 | . | . | . | . | 35.5µM | .
COc1cc(-c2noc(CCC(=O)Nc3cccnc3)n2)cc(OC)c1OC | . | . | . | . | 35.5µM | .
CCOC(=O)c1c(C2COc3ccccc3O2)csc1NC(=O)c1ccco1 (stereo not drawn) | 17.8µM | 31.6µM | / | .[11.4 µM] | 1.58µM | ?
CCc1cc2c(=O)c(-c3nc4ccccc4[nH]3)coc2c(CN2CCCCC2)c1O | . | . | . | . | ? | 79.4µM
O=C(Nc1nc2ccc([N+](=O)[O-])cc2s1)c1ccco1 | / | / | / | . | . | .
Nc1nnnn1/N=C/c1ccccc1 | . | ? | . | / | . | .
O=C1ON=C(c2ccccc2)/C1=C/c1ccc(OS(=O)(=O)c2ccccc2)cc1 | ? | 79µM | -69 | . | 8.9µM | 50µM
Cc1nc(C)c(C(=O)OCC(=O)NCCc2ccc(F)cc2)s1 | . | . | . | . | 39.8µM | .
COc1ccccc1CNCc1ccc(OC)c(OC)c1OC | ? | 14.1µM | / | . | 10µM | 79.4µM
CCCCCNC(=O)C(C1CC1)n1c(=O)c(-c2ccco2)nc2ccccc21 (stereo not drawn) | / | / | . | / | / | /
Cc1ccc(NC(=O)c2sc(-n3nc(C)c(CCC(C)C)c3C)nc2C)cc1C | . | . | / | / | ? | ?
O=C(CCCCn1ccc(=O)[nH]c1=O)Nc1ccc(C(=O)O)c(O)c1 | . | . | -71.4 | / | / | /
Cc1ccc(-n2cc[nH]c2=S)cc1C | . | 35µM | . | . | ? | .
CCSc1ncnc2nc[nH]c12 | . | . | / | / | / | /
Cc1cc(C)cc(NC(=O)Nc2ccc(N3CCCCC3)cc2)c1 | . | . | . | ? | 8.91µM | .
COc1cccc2sc(Nc3nc(-c4ccccn4)cs3)nc12 | / | / | / | ? | . | 50µM
O=C1CC(NCC2CCCO2)C(=O)N1c1ccc(F)cc1 (stereo not drawn) | . | . | . | . | 50.1µM | .
COc1ccc(Cl)cc1NC(=O)CSc1nc(NS(=O)(=O)c2ccccc2)cc(=O)[nH]1 | . | ? | . | / | 70.8µM | .
O=C1CCCC2=C1C(c1ccc(O)c(O)c1)Nc1ccc3ncccc3c12 (stereo not drawn) | ? | 25µM | ? | ? | 1.1µM | 50µM
Cc1cccc(N2C(=O)C(CC(=O)Nc3ccc(F)cc3)N(C3CCCC3)C2=O)c1 (stereo not drawn) | . | . | / | / | . | .
Nc1nnc(/C=C/c2ccccc2Cl)s1 | . | . | . | . | 50µM | .
SMILES | HP1b binding inh | JMJD2A Tudor inh | PI5P4Ka inh | L3MBTL1 block | G9a block | BAZ2B block
CC(=O)NCCCS(=O)(=O)O | / | / | / | / | .[12.7 µM] | /
CCOC(=O)c1c(NC(=O)CCCOc2ccc(C(C)(C)C)cc2)sc2c1CCCC2 | . | . | / | / | . | .
COc1cc(OC)c(/C=N/N2CCN(c3ccccc3OC)CC2)c(OC)c1 | . | ? | . | . | . | ?
CCOC(=O)C1CCCN(C(=O)c2nn(-c3ccc(C)cc3)c(=O)n(C)c2=O)C1 (stereo not drawn) | . | . | / | / | . | .
C[n+]1c(/C=C/c2ccc(O)cc2)ccc2ccccc21 | ? | . | . | / | 18µM | .
COC(=O)c1c(NC(C)=O)sc2c1CCCCC2 | . | . | . | . | 8.9µM | ?
COc1ccc2c(=O)cc(C(=O)O)oc2c1 | . | . | . | . | 56µM | .
CC1=C(C(=O)N2CCN(c3ccccc3)CC2)C2(CCCCC2)OC1=O | . | . | / | / | . | .
CCCCN(CC)CCCNC(=O)C1CCCN(c2ncnc3c2nc2n3CCCCC2)C1 (stereo not drawn) | . | . | / | / | . | .
CCCCC(=O)Nc1nnc(C2=COCCO2)o1 | . | . | . | . | 50µM | ?
COc1cccc(/C(C)=N/NC(=O)c2ccc(N(C)C)cc2)c1 | . | . | . | . | / | .
CCOc1ccc(N2C(=O)C(Cl)=C(N3CCOCC3)C2=O)cc1 | . | . | . | . | 50µM | .
CC(C)c1ccc(C2CC(=O)c3cnc(N4CCc5ccccc5C4)nc3C2)cc1 (stereo not drawn) | . | ? | . | . | . | .
CCOC(=O)c1[nH]cnc1C(=O)Nc1ccc(C)cc1 | . | . | . | . | ? | .
CCOc1ccc(S(=O)(=O)N(CC(=O)Nc2ccc(OC)c(Cl)c2)c2ccccc2)cc1 | . | . | / | / | ? | .
CC[N+](CC)(CC#Cc1ccccc1)CC(=O)c1ccc(Cl)cc1 | . | . | . | . | 7.1µM | .
CCOC(=O)N1CCC(N2C(=O)c3ccccc3C2Nc2cc(Cl)c(OC)cc2OC)CC1 (stereo not drawn) | . | ? | . | . | 45µM | 45µM
CN(C)c1ccc(NC2=C(Cl)C(=O)c3ccccc3C2=O)cc1 | 5.01µM | 6.31µM | . | 15.8µM | 2.24µM | 2.51µM
CCCCn1c(N)c(N(CC(C)C)C(=O)COC(=O)c2ccccc2NCCO)c(=O)[nH]c1=O | . | . | . | . | 4µM | 71µM
COc1ccc(/C=N/Nc2nc(C)cc(=O)[nH]2)cc1OC | . | 25.1µM | . | . | ? | .
COCCCn1c(Cc2csc(Nc3cccc(Cl)c3)n2)nnc1SCC(=O)OC | . | 56µM | / | ? | 28µM | ?
CCN(CC)C(=O)C1CCN(Cc2ccc(OCc3ccccc3)c(OC)c2)CC1 | ? | 11µM | . | . | 50µM | 56µM
CSc1ccc(/C=C/C(=O)c2ccc(O)cc2)cc1 | . | ? | . | . | ? | .
COc1ccccc1C(=O)Nc1cc2c(cc1N1CCOCC1)n(C)c(=O)n2C | . | . | / | / | . | .
CCOc1cc(C(=O)Nc2ccc3oc(-c4ccc(CC)cc4)nc3c2)cc(OCC)c1OCC | . | . | / | / | . | .
COc1ccccc1CNC(=O)c1oc2c(c1C)-c1nn(Cc3ccc(Cl)cc3)cc1CC2 | . | . | / | / | . | .
CC(Cl)OC(=O)Nc1cccc2cccnc12 (stereo not drawn) | . | ? | / | / | / | /
COc1ccc(C(=O)c2no[n+]([O-])c2C(=O)c2ccc(OC)cc2)cc1 | . | ? | . | . | 8.91µM | .
